High-throughput results from PubChem BioAssay.
Only some compounds are listed: those with a hit (about 3.6% of all), similar ones and a draw of the others.
mHTT-CaM PPI inh = mutant huntingtin-calmodulin interaction inhibitors – biochemical, AlphaScreen, primary screen; AID 1671202, 2021; 3.6% of 190,000 active; P42858; inhibition, % at 15 µM; AlphaScreen His-mHTT/GST-CaM binding, luminescence
Pf apPOL inh = Pf-apPOL inhibitors, biochemical, fluorescence | 0.25% of 210,000 active | Recombinant Pf-apPOL, molecular beacon fluorescence, 1.5 h | Plasmodium falciparum apicoplast DNA polymerase (apPOL) | inhibition, % at 10 µM
A number is an active result; i = inactive; nt = not tested or not shown. Cut-off read from the data, not from the text of the source: active = inhibition above about 50%; inactive = the rest.

SMILES | mHTT-CaM PPI inh | Pf apPOL inh
O=S(=O)(c1cccc(Cl)c1)N1CCc2nc(-c3ccc(F)cc3)ncc2C1 | i | i
CCn1cc2c3c(cccc31)CN(C(=O)COc1ccccc1)CC2 | 75.5 | i
COc1ccc(Nc2cc(C)c3cc(C)ccc3n2)cc1 | 56.5 | i
O[C@H]1CN(CC2CCCCC2)[C@@H](c2ccccc2)C[C@@H]1n1cc(C2CC2)nn1 | 70 | i
COc1cc(/C=C(\C#N)c2nc(-c3ccc(Br)cc3)cs2)ccc1O | i | i
COc1cc(-c2ccc(O)cc2)cc(=O)c2c(C)oc(C)c12 | i | i
Cc1cc(C)cc(NC(=O)C2CCc3nc(N4CCN(C(=O)C(C)C)CC4)sc3C2)c1 (stereo not drawn) | i | i
CCOC(=O)NC(=S)c1ccc(OC)cc1 | nt | i
CCCCOc1ccc(C(=O)Nc2ccc(N3CCCC3=O)cc2)cc1 | 88.3 | i
CSc1ccccc1NC(=O)Cc1csc(NC(=O)c2ncccn2)n1 | 100.2 | i
O=[N+]([O-])c1ccc(O)c(C2=NNC(c3ccncc3)C2)c1 (stereo not drawn) | i | i
O=C(Cc1c(C(=O)O)[nH]c2ccc(Cl)cc12)Nc1ccccc1F | i | i
CC1CC(C)CN(C(=O)c2ccc(Cl)cc2[N+](=O)[O-])C1 (stereo not drawn) | i | i
Cc1ccc(-c2csc(=Nc3ccccc3)n2CCCN(C)C)cc1 | 73 | i
Cc1cc(NC(=O)c2cc3c(=O)n4cccc(C)c4nc3s2)no1 | i | i
CCCc1cc(C2CCCN2Cc2cc(Br)ccc2O)no1 (stereo not drawn) | i | i
Cc1c(Cl)cccc1NC(=O)N1CCC2(CC1)Nc1cc(F)ccc1-n1cccc12 | i | i
CCOC(=O)c1ccccc1NC(=O)N1CCC2(CC1)Nc1cc(F)ccc1-n1cccc12 | 50 | i
Cn1nc(C(=O)NCc2ccc(Cl)cc2)c2c1CCN(C(=O)C1CCCC1)C2 | 92 | i
CCC(C(=O)O)N1C(=O)C(=CC=Cc2ccco2)SC1=S (stereo not drawn) | i | 93.5
COc1ccc(OC)c(C2C3=C(CC(C)(C)CC3=O)NC3=C2C(=O)c2ccccc23)c1 (stereo not drawn) | i | i
COc1ccc([N+](=O)[O-])cc1NC(=O)c1ccnn1C | i | i
Cc1cc2c(=O)n(CC(=O)Nc3cccc(C(F)(F)F)c3)cnc2s1 | i | i
Cc1cc(C)c(C#N)c(OC(=O)c2cccs2)n1 | nt | i
O=C1C(Nc2cccc(C(F)(F)F)c2)=C(n2nnc3ccccc32)C(=O)c2ccccc21 | i | i
SMILES | mHTT-CaM PPI inh | Pf apPOL inh
CCc1cc(=O)n(CC(=O)Nc2cccc(Cl)c2F)c(C)n1 | i | i
CN(C)S(=O)(=O)c1ccc(C(=O)Nn2cnc3c(cnn3-c3ccccc3)c2=O)cc1 | i | i
COC(=O)c1ccccc1NC(=O)C=NO | nt | i
Cc1ccc2c(c1)c1c(n2CCC#N)CCN(C)C1 | i | i
O=[N+]([O-])c1ccc(NC(c2ccccn2)c2ccc3cccnc3c2O)cc1 (stereo not drawn) | 100.0 | i
O=[N+]([O-])c1ccc(C=Nc2ccc(S(=O)(=O)Nc3nccs3)cc2)cc1 | 62.0 | i
Cc1cc(Oc2ccc([N+](=O)[O-])cc2)nc(-n2nc(C)cc2C)n1 | i | i
Nc1c(C(=O)Nc2ccc(Oc3ccccc3)cc2)nnn1Cc1ccccc1 | i | i
Cc1ccc(NC(=O)c2sc(C)nc2C)c(Cl)c1 | i | i
O=S1(=O)[C@H]2C[C@@H]3C=C[C@]2(O3)C(O)[C@@H](Cc2ccccc2)N1Cc1cccc(F)c1 (stereo partly drawn) | i | i
Cc1c2cc(O)c(=O)cc-2oc2cc(O)c(O)cc12 | 100 | nt
C=CCNC(=O)c1ccc2c(=O)n3c(nc2c1)CCCC3 | i | i
COc1cccc(C2C(C(=O)Nc3ccc(C)cc3C)=C(C)Nc3nnnn32)c1OC (stereo not drawn) | i | i
COc1ccc2nsnc2c1 | nt | i
O=C(c1cn(-c2ccc(F)cc2F)c(=O)c2ccccc12)N1CCC(Cc2ccccc2)CC1 | 61 | i
O=C(Nc1ccc(F)cc1Cl)C1Oc2ccccc2NC1=O (stereo not drawn) | i | i
O=C(Nc1ccccc1Cl)N1CCC2(CC1)Nc1cc(F)ccc1-n1cccc12 | i | i
CC1CCCCC1NC(=O)c1ccc2c(c1)N(Cc1ccc(F)cc1)C(=O)CS2 (stereo not drawn) | i | i
Cc1cc(OC(=O)C=Cc2ccc3c(c2)OCO3)c([N+](=O)[O-])c(=O)[nH]1 | 77 | i
CCn1c(N2CCC(C(=O)NCc3ccco3)CC2)cc(=O)n(C)c1=O | 52 | i
Cc1ccc(Cl)cc1N1CCN(CCNC(=O)C2(n3cccc3)CCCCC2)CC1 | 56 | i
